Laboratory results reported in PubChem BioAssay AID504725 (Broad Institute, 2011).
Results with a measured potency or affinity are listed apart. The source made the active and inactive calls. The rule behind the calls is not given here.

Biological target: KSHV LANA C-terminal domain (residues 932-1162) binding to LBS DNA (UniProt O40947)
Assay: KSHV LANA DNA-binding disruption – biochemical, fluorescence polarization, cherry-picked samples, dose response (AID 504725)
Conditions: MBP-C-LANA / FAM-LBS DNA fluorescence polarization, percent change from plate compound-well median; series mostly up to 35 µM

outcome, inactive:
COc1ccc(-c2n[nH]c(=S)n2-c2ccc(C)cc2)cc1
Nc1nc(-c2ccc(C(=O)O)cc2)cs1
COC(=O)Cn1c(=NC(=O)c2sc3ccccc3c2Cl)sc2cc(S(N)(=O)=O)ccc21
COc1ccc(CC(=O)O/N=C(\N)c2ccc(OC)cc2)cc1
Cc1ccc(NC(=O)CN2C(=O)N/C(=C/c3cc(C)n(-c4ccc(C(=O)O)cc4)c3C)C2=O)cc1
CCOC(=O)c1sc(NC(=O)CSC(=S)N2CCN(C)CC2)nc1C
COc1cccc(/C=N/NC(=O)C(=O)NCc2cccnc2)c1O
Cc1cc(NS(=O)(=O)c2ccc(Nc3nc(-c4sc(N)nc4C)cs3)cc2)no1
O=C1CN=C(Nc2ccccc2Cl)N1Cc1ccc2c(c1)OCO2
NNc1nnc2c3cc(F)ccc3n(Cc3ccccc3)c2n1
COC(=O)c1ccc(Oc2nc(Nc3ccc(F)cc3)nc(N3CCCC3)n2)cc1
O=C(CCn1c(=S)oc2ccccc21)N1CCN(c2ccc(F)cc2)CC1
NNC(=O)C1C(O)CCC2CN3CCc4c([nH]c5ccccc45)C3CC21 (centres undefined)
Nc1ccccc1C(=O)N1O[C@@H]2C=C[C@H]1CC2
COc1ccc(Br)cc1CNC(=O)CCCc1cn(C)c2ccccc12
COc1ccc(N(CC(=O)NCc2ccc3c(c2)OCO3)C(=O)c2csnn2)cc1
O=c1cc(-c2ccc(O)c(O)c2)oc2cc(O[C@@H]3O[C@H](CO)[C@@H](O)[C@H](O)[C@H]3O)cc(O)c12
COc1ccc(C(=O)N/N=C/c2ccc(OC)c(COc3ccccc3)c2)cc1
O=C(O)CCN1C(=O)/C(=C\c2ccc(-c3nc4ccccc4s3)o2)SC1=S
